Assay outcomes from PubChem BioAssay.
This is a sample that favours compounds with a hit; in the whole collection about 7.9% have one here.
Lassa entry inh: inhibitors of Lassa virus binding or cell entry; Lassa virus pseudotype entry inhibition, cell reporter; Potency, µM (top dose mostly 37.9 µM), usual class: inhibitors; 1.2% of 300,000 active; calls by dose curve; tested in HEK293 cells; note: nearly all actives have a fitted effect of over 50% in size
FMDV antiviral: foot and mouth disease virus antiviral activity; FMDV antiviral cell-based qHTS; Potency, µM (doses to about 57.9 µM), most hits filed as inhibitors; 1.2% of 410,000 active; AID 1159524; calls by dose curve; tested in HEK293T cells; note: read-out not given here; nearly all actives have a fitted effect of over 45% in size
HCV inh: inhibitors of hepatitis C virus infection. Huh7.5.1 HCVcc-Cre infection, luciferase reporter, 44 h. Potency, µM (titrated, usually from 41.8 µM), most hits filed as inhibitors. 3.4% of 340,000 active. AID 651820; active = well fitted inhibition curve with a large enough effect; inconclusive = small, poorly fitted or top-dose-only effect, or another doubt; inactive = no such curve, though single readings can be large or run the other way
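HCVcc-Cre virus at an moi near 0.5 was added right after compound to cells cultured 4 h from seeding (1,000 cells/well). Luciferase activity was determined 44 h later, 15 min after substrate addition at RT.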
HCMV antiviral: blocks human cytomegalovirus replication. HFF cells, HCMV-luciferase reporter, 72 h; hits give low values. activity change, negative = inhibition, % at 57.5 µM. 4.5% of 410,000 active. AID 1259415; in the data active = activity change below about -60%; inconclusive = no clear call, values can overlap the other calls; inactive = above about -39%
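HFF cells seeded 16 h at 37C, treated with compounds, infected with luciferase-reporter HCMV at MOI 1 PFU/cell; luciferase read at 72 h post infection, normalized to buffer-only and Salinomycin controls.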
MARV entry inh: blocks Marburg virus binding to or entry into cells. 1.8% of 300,000 active. Marburg virus pseudotyped entry inhibition, cell reporter. AID 540276. Potency, µM (doses to about 37.8 µM), hits mostly inhibitors; calls by dose curve; tested in HEK293 cells
Of the large screens only hits and unclear results are named; the others gave an inactive call; ! = a repeat was not active.

C/C=C/c1ccc(OCCCCN(C)Cc2ccccc2)c(OC)c1	HCV inh 11.2µM (no result: Lassa entry inh, MARV entry inh)
O=C1NC(=O)N(Cc2ccccc2Cl)C(=O)/C1=C/c1cccs1	FMDV antiviral 22.4µM, HCMV antiviral -96.8 (no result: Lassa entry inh, MARV entry inh)
CC(C)N(C(=O)CSc1nc2ccccc2c(=O)[nH]1)C(C)C	none
Cc1noc(C)c1CSc1nc2ccccc2c(=O)n1-c1ccccc1	Lassa entry inh inconclusive, FMDV antiviral inconclusive, HCV inh 4µM, MARV entry inh inconclusive
Cc1ccc(S(=O)(=O)N[C@H](C(=O)N2CCC3(O)CCCCC3C2)c2ccccc2)cc1 (stereo not given in full)	none
CCOc1ccc(NC(=O)Cn2c(=O)n(CCc3ccccc3)c(=O)c3c4c(sc32)CN(C(C)=O)CC4)cc1	none (no result: Lassa entry inh, HCV inh)
COCC(=O)Oc1c(Sc2ccccc2[N+](=O)[O-])c(C)nn1C(C)(C)C	HCMV antiviral -101
CC(=O)Nc1ccc(/C(C)=N/Nc2nc(Nc3cccc4ccccc34)nc(N3CCOCC3)n2)cc1	Lassa entry inh inconclusive, HCV inh inconclusive, HCMV antiviral -62.2, MARV entry inh 1.41µM
O=C(Nc1ccc(NC(=O)C2CC2)cc1)c1cccs1	HCMV antiviral -77, MARV entry inh inconclusive
CC(=O)c1ccc(NC(=O)c2ccccc2-c2ccccc2C(=O)O)cc1	none
CN(Cc1ccccc1)C(=O)C(=O)Nc1ccc2nc3n(c(=O)c2c1)CCCCC3	none (no result: HCV inh)
CCOC(=O)c1sc(NC(=O)CSc2nnc(Cc3ccccc3)o2)c(C#N)c1C	FMDV antiviral 32µM (no result: HCMV antiviral)
COc1ccc(C=Cc2ccc3ccccc3n2)c(OC)c1	FMDV antiviral inconclusive, HCMV antiviral -88 (no result: Lassa entry inh, HCV inh, MARV entry inh)
Cc1ccccc1NC(=O)/C=C/c1cccs1	MARV entry inh inconclusive
COC(=O)c1cc2sccc2n1Cc1nc(-c2ccc(OC)cc2)oc1C	Lassa entry inh inconclusive, HCMV antiviral -61, MARV entry inh inconclusive (no result: FMDV antiviral)
Cc1ccc(S(=O)(=O)NC(C)(C)C)cc1C(=O)OC(C)C(=O)NC1CC1 (stereo not given)	none
COc1ccc(OCC(=O)Nc2nc3c(s2)CCCC3)cc1	HCV inh inconclusive, HCMV antiviral inconclusive (no result: Lassa entry inh, MARV entry inh)
COC(=O)C1=C(C(=O)OC)[C@@H]2Nc3ccccc3[C@@]23C[C@@H](C(=O)OC)N(C(=O)N2CCNC2=O)C3=N1	none (no result: Lassa entry inh, FMDV antiviral, HCV inh, HCMV antiviral)
Cc1ccc(CSc2ncnc3c2cnn3-c2ccccc2)cc1	none
COc1ccc(-c2csc3ncnc(N4CCN(c5ccccc5Cl)CC4)c23)cc1	FMDV antiviral inconclusive, HCV inh inconclusive, MARV entry inh inconclusive
Cc1cccc(/C=N/NC(=O)c2cc(Br)ccc2O)n1	Lassa entry inh inconclusive, HCV inh 4µM, MARV entry inh inconclusive
C#CCN1C(=O)C(O)(CC(=O)c2ccc(OC)c(OC)c2)c2cc(Br)ccc21 (stereo not given)	HCMV antiviral -62 (no result: HCV inh)
O=C(C1CCCN(S(=O)(=O)c2ccc(Br)cc2)C1)N1CCN(Cc2ccccc2)CC1 (stereo not given)	Lassa entry inh inconclusive, HCV inh 11µM, MARV entry inh inconclusive
O=C(c1ccco1)N(CCCN1CCOCC1)c1nc(-c2ccc(F)cc2)cs1	Lassa entry inh inconclusive, HCV inh 11µM, MARV entry inh inconclusive (no result: FMDV antiviral)
CCOC(=O)c1c(NC(C)=O)sc2c(O)cccc12	none
COc1ccc(N(CC(=O)NCc2ccccc2OC)S(=O)(=O)c2ccccc2)cc1	MARV entry inh 10µM
CSCCC(NS(=O)(=O)/C=C/c1ccccc1)C(=O)NCCc1ccc(S(N)(=O)=O)cc1 (stereo not given)	Lassa entry inh inconclusive
COc1cc(Br)cc(/C=C/c2ccc3cccc(O)c3n2)c1O	HCV inh inconclusive (no result: Lassa entry inh, MARV entry inh)
COc1ccc(NC(=O)NNS(=O)(=O)c2cc(C)ccc2C)cc1OC	MARV entry inh inconclusive
CCCCCCCCCC[Si](C)(C)CCC(=O)NC(Cc1ccc(C)cc1)c1ccccc1 (stereo not given)	MARV entry inh 7.9µM! (no result: FMDV antiviral, HCV inh, HCMV antiviral)
CC1C/C(=C/c2cccn2C)C(=O)/C(=C/c2cccn2C)C1 (stereo not given)	Lassa entry inh inconclusive, FMDV antiviral inconclusive, HCV inh 6.31µM, MARV entry inh inconclusive
COc1ccc(NC(=O)N2CCCc3ccccc32)c(OC)c1	Lassa entry inh inconclusive
O=C(COc1ccc(F)cc1Cl)Nc1nc(-c2ccccn2)cs1	HCV inh inconclusive, HCMV antiviral -81.6 (no result: Lassa entry inh, FMDV antiviral, MARV entry inh)
COc1cc(/C=C/C(=O)OC(C)C(=O)c2ccccc2)cc(OC)c1OC (stereo not given)	none
C[C@@H](NC(=O)c1[nH]cnc1C(=O)Nc1cccc(Cl)c1)c1ccccc1	HCMV antiviral -78.6 (no result: Lassa entry inh, MARV entry inh)
